The structures appear in SMILES notation. Compounds without any hit were thinned out: in the full panel of roughly 83,000, 20% have a hit.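 Note: values are percent growth. 100 is the growth of untreated cells, values between 100 and 0 indicate rising inhibition; between -100 and 0 indicates cell death.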 Activity calls are given as the source filed them. Rule for the calls: active = growth percent below 10; inactive = the rest.

The subject of the test is T-47D breast. The experiment in a line: NCI-60 one-dose screen, 48 h (100 = growth as untreated, 0 = no growth, -100 = all killed). To be noted: 10 µM unless noted.
Regarding `c1csc(-c2[nH]nc3c2CCc2ccccc2-3)c1`, the growth is -61.7% (active).
For `C1=C(c2ccccc2)c2ccccc2C1` the value was 92.7% (inactive); for `O=[N+]([O-])c1ccc(C(Br)c2ccc([N+](=O)[O-])cc2)cc1`, 83.8% (inactive); for `COc1cccc2c1C(=O)c1c(O)c3c(c(O)c1C2=O)C[C@@](O)(C(=O)CO)C[C@@H]3OC1CC(OC(C)=O)C(OC(C)=O)C(C)O1` (stereo partly specified), -27.3% (active).
In the case of `OC(Cc1cc(CC(O)(C(F)(F)F)C(F)(F)F)nc(CC(O)(C(F)(F)F)C(F)(F)F)c1)(C(F)(F)F)C(F)(F)F` it was -1.31% (active); in that of `CCCCCCCCCCCCCCCCSC(=NCC)NCC`, 8.09% (active).
In the case of `Cc1ccccc1NC(=O)Cc1csc2[n+]1C(=O)/C(=C/c1ccc([N+](=O)[O-])cc1)S2`, the growth is 84.2% (inactive).
As to `CN(C)CCN(C)CC(C)(C)C(=O)/C=C/c1ccc(Cl)c(Cl)c1`, the growth was -56.7% [100 µM] (active).
For `CC(=O)C1Cc2ccccc2C1=O` (stereo unspecified) the value was 101% (inactive).
For `Oc1c(Cl)cc(Cl)cc1C=NCC1CCC(CN=Cc2cc(Cl)cc(Cl)c2O)CC1` (stereo unspecified) the value was 71.4% (inactive).
As to `Clc1ccc(-n2ncc3c(NCCCN4CCOCC4)ncnc32)cc1`, the growth is 85.3% (inactive).
For `O=C1CSC(=S)N1Cc1cccnc1` the value was 18.5% (inactive).
Consider `CCN(CC)CCNC(Cc1ccccc1)c1ccc(OCc2ccccc2)cc1` (stereo unspecified), for which the growth was 68.5% (inactive).
In the case of `O=Nc1ccc2ccccc2c1O` it was 51.5% (inactive); in that of `CCOC(=O)/C(=C\c1ccc2ccccc2c1)P(=O)(OCC)OCC`, 32.4% (inactive); in that of `Cc1ccc2cccc(OC(=O)Nc3cccc(C(F)(F)F)c3)c2n1`, 47.1% (inactive).
